# Screens as filed in PubChem BioAssay.
# USP28 inh: blocks human USP28 ubiquitin-rhodamine cleavage; Q96RU2; purified USP28, Ub-rhodamine cleavage fluorescence, 30 min; inhibition, % at 25 µM; hit rate 3% among 47,000; AID 1645857
# OTUD3 inh: inhibitors of human OTUD3 deubiquitinase. Q5T2D3. purified OTUD3, Ub-rhodamine fluorescence, 2 h. inhibition, % at 25 µM. hit rate 0.7% among 47,000. AID 1645858
# USP17 inh: inhibitors of human USP17 deubiquitinase. A8MUK1. purified USP17, Ub-rhodamine cleavage fluorescence, 3 h. inhibition, % at 50 µM. hit rate 6.5% among 47,000
# USP30 block: blocks human USP30 ubiquitin-rhodamine cleavage; purified USP30, Ub-rhodamine cleavage fluorescence; inhibition, % at 25 µM; hit rate 5.3% among 47,000; AID 1645860
# Target sequence (Q70CQ3 whole entry, looked up): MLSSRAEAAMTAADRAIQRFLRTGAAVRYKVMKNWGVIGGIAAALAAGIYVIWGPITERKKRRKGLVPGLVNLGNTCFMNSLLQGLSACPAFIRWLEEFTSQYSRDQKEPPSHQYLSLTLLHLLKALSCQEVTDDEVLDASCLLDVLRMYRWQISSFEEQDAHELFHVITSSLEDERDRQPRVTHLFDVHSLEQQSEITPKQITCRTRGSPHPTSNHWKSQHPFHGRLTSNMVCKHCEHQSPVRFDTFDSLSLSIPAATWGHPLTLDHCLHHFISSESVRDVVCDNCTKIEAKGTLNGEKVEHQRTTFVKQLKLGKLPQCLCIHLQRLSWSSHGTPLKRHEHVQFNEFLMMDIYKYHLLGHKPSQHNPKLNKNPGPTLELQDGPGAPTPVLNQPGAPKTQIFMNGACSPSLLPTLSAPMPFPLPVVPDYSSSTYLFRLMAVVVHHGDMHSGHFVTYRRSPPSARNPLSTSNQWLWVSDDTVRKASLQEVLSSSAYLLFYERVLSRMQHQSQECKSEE
# The depositor's hits bear a star; . = not tested or not shown. A selection: hits, their analogues and other compounds. The true share with any hit is near 11%. Cut-off read from the data, not from the text of the source: active = inhibition above about 30%; inactive = the rest.
SMILES,USP28 inh,OTUD3 inh,USP17 inh,USP30 block
Cn1ccnc1CN1CCOC2(CCCN(c3ccccn3)C2)C1 (stereo not given),-13,-4,-4,-20
CC(C)=CCC[C@H](C(=O)O)[C@@H]1CC[C@]2(C)C3=C(CC[C@@]12C)[C@@]1(C)CCC(=O)C(C)(C)C1CC3 (stereo not given in full),17,11,36*,32*
CN(CCC(N)CC(=O)N[C@H]1C=CC(n2ccc(N)nc2=O)O[C@@H]1C(=O)O)C(=N)N (stereo not given in full),-6,-5,-3,-12
O=C(NC1CCCC1)C1=NOC2(CCCNC2)C1 (stereo not given),-9,3,-50,-1
CC(C)c1cc2c(c(O)c1O)[C@@]1(C(=O)O)CCCC(C)(C)[C@@H]1CC2,39*,36*,79*,57*
CN1C(=O)[C@]23CC4=CC=C[C@H](O)[C@H]4N2C(=O)[C@@]1(CO)SS3,-16,-11,-18,50*
COc1ccc(C2SCC(=O)Nc3c2c(-c2ccccc2)nn3-c2ccccc2)cc1 (stereo not given),25,17,13,14
Cc1cc(C)nc(-n2nc(C)c3c2NC(=O)CSC3c2cccc(F)c2F)n1 (stereo not given),-2,-5,-1,-3
COc1ccccc1C1SCC(=O)Nc2c1c(=O)[nH]n2C1CCCC1 (stereo not given),0,-15,-9,2
O=C1CSC(c2ccc3c(c2)OCO3)c2c(-c3ccccc3)nn(-c3ccccc3)c2N1 (stereo not given),19,15,10,30*
O=C(Nc1ccccc1)N1CCC2(CC1)C(=O)Nc1c(Oc3ccccc3)cccc12,24,0,-27,2
CO[C@H](c1ccccc1)[C@@H]1NC(=O)[C@H](C)NC(=O)[C@H](C[C@@H](C)CO)N(C)C(=O)[C@H]([C@H](O)c2cn(C(C)(C)[C@@H]3CO3)c3ccccc23)NC(=O)[C@H]([C@H](C)C=C(C)C)NC(=O)[C@H](CC(C)C)N(C)C(=O)[C@H](C(C)C)NC1=O,-2,19,33*,19
Cc1nn(C2CCCCC2)c2c1C(c1ccc(F)cc1)SCC(=O)N2 (stereo not given),11,13,-9,14
CC[C@H]1C[C@H](C)[C@@]2(NC1=O)O[C@@H](C[C@H](O)[C@@H](C)CC/C=C/C=C(\C)[C@@H]1C/C=C/C=C/[C@H](O)[C@H](C)[C@@H](O)[C@@H](CCC(C)=O)C(=O)N[C@@H](C(C)C)C(=O)N[C@@H](Cc3cccc(O)c3)C(=O)N3CCC[C@H](N3)C(=O)O1)[C@H](C)C=C2C,-2,-7,0,-40
O=c1c2cc([N+](=O)[O-])ccc2nc(CN2CCC(O)CC2)n1-c1ccccc1F,0,9,6,-5
CC1(C)CC(n2[nH]c(=O)c3c2NC(=O)CSC3c2ccc(OCc3ccccc3)cc2)CCO1 (stereo not given),26,8,25,53*
CN(C)[C@@H]1C(=O)C(C(N)=O)=C(O)[C@@]2(O)C(=O)C3=C(O)c4c(O)cccc4[C@@](C)(O)C3[C@H](O)[C@@H]12 (stereo not given in full),87*,90*,84*,50*
CCOc1ccccc1C1SCC(=O)Nc2c1c(-c1ccccc1)nn2-c1ccccc1 (stereo not given),3,1,0,-6
CCOc1ccc(C2SCC(=O)Nc3c2c(=O)[nH]n3C2CCCCC2)cc1 (stereo not given),12,9,14,35*
O=C(O)c1cccc2nc3ccccc3nc12,0,5,39*,-10
O=C(CNC(=O)OCc1ccccc1)Nc1ccc(Br)cc1C(=O)c1ccccc1Cl,-2,14,77*,-6
Cc1ccc(C2SCC(=O)Nc3c2c(=O)[nH]n3C2CCOC(C)(C)C2)cc1 (stereo not given),-6,-4,3,0
CN(C[C@H]1CN2CC[C@H]1C[C@@H]2CNC(=O)Nc1cccc(F)c1)c1ccccc1,-4,-2,-27,40*
CN1CC[C@@H]2[C@H]1CCCCN2C(=O)COc1ccc(F)cc1,-7,-15,-29,-32
CC[C@@H]1[C@@H](C)O[C@@](O)([C@@H](C)[C@H](O)[C@H](C)[C@H]2OC(=O)/C=C/C=C/[C@H](C)[C@@H]([C@@H](C)[C@@H](O)[C@H](C)[C@@]3(O)C[C@@H](O[C@H]4C[C@H](O)[C@H](O)[C@H](C)O4)[C@H](CC)[C@@H](C)O3)OC(=O)/C=C/C=C/[C@@H]2C)C[C@H]1O[C@H]1C[C@H](O)[C@H](O)[C@H](C)O1,-15,0,9,-87
SMILES,USP28 inh,OTUD3 inh,USP17 inh,USP30 block
CCCCN1CC(C(=O)Nc2ccc(C(=O)Nc3ccc(C#N)c(Cl)c3)cc2)CC1=O (stereo not given),-13,-24,4,-141
COC1=C2C[C@H](C)C[C@@H](OC)[C@H](O)[C@H](C)/C=C(\C)[C@@H](OC(N)=O)[C@@H](OC)CC/C=C(\C)C(=O)NC(=CC1=O)C2=O,-28,-18,-14,-59
CC1(C)CC(n2[nH]c(=O)c3c2NC(=O)CSC3c2ccccc2)CCO1 (stereo not given),11,17,11,33*
CO[C@H]1[C@@H](O)[C@H](C)O[C@H](O[C@H]2[C@H](Oc3cccc4c(O)c5c(=O)oc6ccc(C)c7c(=O)oc(c34)c5c67)O[C@H](C)[C@H](O)[C@@H]2O)[C@@H]1O,65*,51*,78*,-6
CC(C)c1cc2c(c(O)c1O)C1(C(=O)O)CCCC(C)(C)C1CC2 (stereo not given),53*,46*,88*,81*
O=C1CSC(c2ccc(Cl)cc2)c2c(n(C3CCCC3)[nH]c2=O)N1 (stereo not given),-5,0,5,0
COc1cc(N2CC[C@@H]3OCCN(C)[C@H]3CC2)ncn1,15,15,11,33*
Cn1cc(CN2C[C@H](OCc3ccccn3)[C@H]3COC[C@H]32)cn1,-5,3,.,-10
CN1C2(CCN(Cc3ccccn3)C2)c2ccccc2S1(=O)=O (stereo not given),-7,-7,-44,-140
CCC(CC(C)C(=O)O)C(=O)CC/C1=C/C(C)C/C(C)=C/C(C)C(O)C(C)CCC(CCCC/C=C/C(C)CCC(C)OC(=O)CC(CC(=O)O)C(=O)O)OC(=O)CC(C(=O)O)CC(=O)OC1 (stereo not given),0,3,0,32*
CCCCNC(=O)c1cc2cccnc2n(Cc2ccccc2)c1=O,28,10,69*,24
COc1ccc(OC)c(-c2c(C#N)c(C)nc3c2N2CCC3CC2)c1,94*,33*,49*,43*
CCCC1Cc2cc3c(c(O)c2C(=O)O1)-c1c(c(OC)c2oc4c(O[C@H]5C[C@H](O)[C@H](O[C@H]6C[C@H](O)[C@H](O[C@H]7C[C@H](OC)[C@H](O)C(C)O7)C(C)O6)C(C)O5)ccc(O)c4c(=O)c2c1O)[C@H](O)[C@@H]3O (stereo not given in full),1,1,37*,-60
COc1c(Cl)ccc2c(=O)c3c(O)c4c5c(c3oc12)OCO[C@H]5[C@@H](OC)c1cc2c(c(O)c1-4)C(=O)N(C)[C@H](OC)[C@@H]2O,49*,23,-12,64*
